Reference: PubChem BioAssay (NCATS)
Values joined by “and” are separate entries in the source; they are usually repeats but may differ in a detail not shown here. Equal values may be shown once. Records with an inconclusive call do not appear. A call without a number means that no potency is given here. Active and inactive are the calls of the source. The call rests on the fitted dose curve; in most records, active means well fitted curve in the direction sought with a large enough effect; inconclusive means small, poorly fitted or top-dose-only effect, or another doubt; inactive means no such curve, though single readings can be large; an effect the other way counts as inactive or inconclusive.

Tests used:
[1] = Primary qHTS for small molecule stabilizers of the endoplasmic reticulum resident proteome: Secreted ER Calcium Modulated Protein (SERCaMP) assay (AID 1508630); details: SH-SY5Y GLuc-SERCaMP (Gaussia luciferase released on ER calcium loss) secretion, thapsigargin, luminescence; series mostly up to 38.4 µM
Outline: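 The SH-SY5Y reporter protocol was run at 3 concentrations up to 38.3 uM (primary) or 11 concentrations (follow-up): 16 h compound, 100 nM thapsigargin for 4 h, then extracellular luciferase luminescence.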

Papain (Carica papaya) = Papain (Carica papaya) (UniProt P00784); assay: Primary qHTS assay for inhibitors of the protease papain (AID 1645873); details: papain Z-FR-AMC cleavage, AMC fluorescence; series mostly up to 49.8 µM;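 further: papain turnover of Z-FR-AMC read as the AMC fluorescence gain over 10 min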
[2] = Primary qHTS for inhibitors of nuclear receptor binding SET domain protein 2 (NSD2) in an isogenic RCH-ACV NSD2 p.E1099K mutant (9B) (AID 1645876); details: RCH-ACV NSD2 E1099K (9B) viability, CellTiter-Glo, 72 h; series mostly up to 44.9 µM; further: nearly all actives have a fitted effect of over 70% in size; further: potency means the concentration at half of the fitted maximal effect
[3] = Primary qHTS for inhibitors of nuclear receptor binding SET domain protein 2 (NSD2) in an RCH-ACV wild type WT cells (2C) (AID 1645877); details: RCH-ACV (leukaemia line) NSD2 WT (2C) viability, CellTiter-Glo, 72 h; series mostly up to 44.9 µM; further: nearly all actives have a fitted effect of over 70% in size; further: potency means the concentration at half of the fitted maximal effect
[4] = target: Rap guanine nucleotide exchange factor 3 (Homo sapiens) (UniProt O95398); assay: Confirmatory qHTS for agonist of cAMP-regulated guanine nucleotide exchange factor 3 (EPAC1) (AID 1645881); details: EPAC1 Rap1B BODIPY-GDP exchange fluorescence, 100% = cAMP control response; series mostly up to 154 µM;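 further: EPAC1 catalysed release of BODIPY-GDP from Rap1B seen as fluorescence loss; nearly all actives have a fitted effect of over 75% in size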
[5] = target: Rap guanine nucleotide exchange factor 4 (Homo sapiens) (UniProt Q8WZA2); assay: Confirmatory qHTS for agonist of cAMP-regulated guanine nucleotide exchange factor 4 (EPAC2) (AID 1645884); details: EPAC2 GEF activity, Rap1B-BODIPY-GDP fluorescence, percent relative to cAMP agonist control; series mostly up to 154 µM;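 further: nucleotide exchange releases bodipy-GDP from Rap1 and this lowers its fluorescence; nearly all actives have a fitted effect of over 65% in size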
[6] = target: Rap guanine nucleotide exchange factor 4 (Homo sapiens) (UniProt Q8WZA2); assay: Confirmatory qHTS for antagonist of cAMP-regulated guanine nucleotide exchange factor 4 (EPAC2) (AID 1645885); details: EPAC2 Rap1B-BODIPY-GDP exchange fluorescence, biochemical; series mostly up to 114 µM; further: potency means the concentration at half of the fitted maximal effect; nearly all actives have a fitted effect of over 25% in size
[7] = NCATS anti-infectives library activity on HEK293 viability as a counter-qHTS vs the C. elegans viability qHTS (AID 1745854); details: HEK293 viability counter-screen; series mostly up to 41.8 µM
Outline: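 Cytotoxicity counter-screen to a worm viability qHTS: CellTiter-Glo luminescence read 10 min after reagent addition. Compounds (final up to 41.7 uM, a 1:5 dilution series) incubated 24 hr at 37C with 1,500 HEK293 cells per well; digitonin control.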

Rap guanine nucleotide exchange factor 4 (Homo sapiens), sequence (Q8WZA2 whole entry, looked up): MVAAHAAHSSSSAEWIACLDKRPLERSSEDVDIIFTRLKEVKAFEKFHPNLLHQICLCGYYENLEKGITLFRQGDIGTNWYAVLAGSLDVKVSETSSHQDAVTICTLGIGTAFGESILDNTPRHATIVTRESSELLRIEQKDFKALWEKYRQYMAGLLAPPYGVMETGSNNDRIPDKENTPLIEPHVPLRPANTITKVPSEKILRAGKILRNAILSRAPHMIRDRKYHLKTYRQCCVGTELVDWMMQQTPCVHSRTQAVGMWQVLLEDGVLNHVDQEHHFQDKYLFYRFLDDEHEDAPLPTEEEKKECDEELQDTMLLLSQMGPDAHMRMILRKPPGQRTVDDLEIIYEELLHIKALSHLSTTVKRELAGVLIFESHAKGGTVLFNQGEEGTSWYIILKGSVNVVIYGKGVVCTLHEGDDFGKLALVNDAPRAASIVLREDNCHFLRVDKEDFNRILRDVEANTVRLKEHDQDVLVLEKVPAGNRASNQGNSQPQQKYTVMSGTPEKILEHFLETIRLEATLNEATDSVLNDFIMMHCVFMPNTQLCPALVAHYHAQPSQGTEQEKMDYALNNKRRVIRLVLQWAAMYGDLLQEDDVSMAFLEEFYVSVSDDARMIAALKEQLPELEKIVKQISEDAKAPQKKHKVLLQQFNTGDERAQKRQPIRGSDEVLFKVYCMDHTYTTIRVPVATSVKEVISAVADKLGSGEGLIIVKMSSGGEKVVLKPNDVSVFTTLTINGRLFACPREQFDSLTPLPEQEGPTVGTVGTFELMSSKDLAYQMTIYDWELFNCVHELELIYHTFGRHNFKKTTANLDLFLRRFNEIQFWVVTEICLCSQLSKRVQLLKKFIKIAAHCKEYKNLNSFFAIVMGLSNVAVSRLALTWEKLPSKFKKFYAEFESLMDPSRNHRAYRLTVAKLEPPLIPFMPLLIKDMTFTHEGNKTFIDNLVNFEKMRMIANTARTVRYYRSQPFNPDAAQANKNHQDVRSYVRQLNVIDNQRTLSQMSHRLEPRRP
Papain (Carica papaya), sequence (P00784 whole entry, looked up, the tested form may be a part): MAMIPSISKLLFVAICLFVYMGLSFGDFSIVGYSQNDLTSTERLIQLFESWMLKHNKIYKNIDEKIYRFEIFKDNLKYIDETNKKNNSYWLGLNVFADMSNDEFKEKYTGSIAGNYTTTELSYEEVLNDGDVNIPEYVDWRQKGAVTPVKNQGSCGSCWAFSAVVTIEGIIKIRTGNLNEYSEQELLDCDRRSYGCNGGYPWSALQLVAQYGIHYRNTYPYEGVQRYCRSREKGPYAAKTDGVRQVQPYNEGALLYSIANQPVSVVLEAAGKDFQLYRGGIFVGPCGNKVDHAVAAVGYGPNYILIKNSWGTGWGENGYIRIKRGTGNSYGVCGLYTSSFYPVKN
Rap guanine nucleotide exchange factor 3 (Homo sapiens), sequence (O95398 whole entry, looked up): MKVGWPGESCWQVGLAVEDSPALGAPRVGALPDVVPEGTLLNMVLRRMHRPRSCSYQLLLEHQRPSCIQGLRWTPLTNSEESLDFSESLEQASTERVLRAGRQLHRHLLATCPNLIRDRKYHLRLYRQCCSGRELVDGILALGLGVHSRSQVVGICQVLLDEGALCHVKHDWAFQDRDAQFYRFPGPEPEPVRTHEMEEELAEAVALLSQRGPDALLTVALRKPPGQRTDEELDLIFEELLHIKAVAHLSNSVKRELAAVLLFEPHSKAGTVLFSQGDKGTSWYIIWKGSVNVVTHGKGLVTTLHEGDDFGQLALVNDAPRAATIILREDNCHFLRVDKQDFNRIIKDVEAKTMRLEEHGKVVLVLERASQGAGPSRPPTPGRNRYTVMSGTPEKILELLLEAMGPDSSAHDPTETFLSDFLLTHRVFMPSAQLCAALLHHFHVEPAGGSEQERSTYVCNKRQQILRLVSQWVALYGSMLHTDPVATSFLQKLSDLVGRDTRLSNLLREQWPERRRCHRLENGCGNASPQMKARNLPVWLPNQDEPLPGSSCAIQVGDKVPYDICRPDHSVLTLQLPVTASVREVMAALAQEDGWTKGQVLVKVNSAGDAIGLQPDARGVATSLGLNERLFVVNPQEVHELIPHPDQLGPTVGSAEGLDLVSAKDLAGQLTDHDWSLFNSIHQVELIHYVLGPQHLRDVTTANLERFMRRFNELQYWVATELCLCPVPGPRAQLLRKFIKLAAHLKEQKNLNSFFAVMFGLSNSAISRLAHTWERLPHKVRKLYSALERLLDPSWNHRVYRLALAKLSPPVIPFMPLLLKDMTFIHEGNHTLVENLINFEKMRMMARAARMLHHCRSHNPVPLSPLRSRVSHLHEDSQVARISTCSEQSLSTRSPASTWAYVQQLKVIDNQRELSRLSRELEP

SMILES: O=C(O)CCc1ccc(NCc2cccc(Oc3ccccc3)c2)cc1
- Potency [1]: inactive
- Potency (Papain (Carica papaya)): inactive
- Potency [2]: inactive

SMILES: CN(C)c1ccc(C2Nc3ccc4ccccc4c3C3=C2C(=O)CC(C)(C)C3)cc1Br (configuration not stated)
- Potency [1]: inactive
- Potency [2]: inactive

SMILES: CC(C)C[C@H](NC(=O)[C@@H](O)[C@H](N)Cc1ccccc1)C(=O)O
- Potency [1]: inactive
- Potency (Papain (Carica papaya)): inactive
- Potency [2]: inactive
- Potency [3]: inactive

SMILES: CC(C)(C)OC(=O)CN(Cc1ccc(Cl)cc1)Cc1ccc([N+](=O)[O-])s1
- Potency [1]: inactive
- Potency [2]: inactive

SMILES: O=C(C1CC1)N1CC[C@@H](Cn2c(-c3ccc(-c4ccc5occc5c4)cc3)nc3cnccc32)C1
- Potency [1]: inactive
- Potency [2]: 18.6 µM (active)
- Potency [3]: 16.6 µM (active)

SMILES: O=C1[C@H](Cc2ccc(O)cc2)N2C(=O)CCN(C(=O)NCc3ccccc3)[C@H]2CN1Cc1cccc2ccccc12
- Potency [1]: inactive
- Potency [2]: 3.72 µM (active)
- Potency [3]: 3.72 µM (active)

SMILES: O=NN(CCCl)C(=O)NCCCl
- Potency [1]: inactive
- Potency (Papain (Carica papaya)): inactive
- Potency [2]: inactive
- Potency [3]: inactive

SMILES: Cc1cc2c(F)c(Oc3ncnn4cc(OC[C@@H](C)O)c(C)c34)ccc2[nH]1
- Potency [1]: inactive
- Potency [2]: 2.63 µM (active)

SMILES: CC(C)c1onc(-c2c(Cl)cccc2Cl)c1COc1ccc(/C=C/c2cccc(C(=O)O)c2)c(Cl)c1
- Potency [1]: inactive
- Potency [2]: inactive

SMILES: Cc1c(CCOc2ccc(C(=O)O)cc2)c2cc(Cl)ccc2n1C(c1ccccc1)c1ccccc1
- Potency [1]: inactive
- Potency [2]: inactive

SMILES: Cc1ccnc(NS(=O)(=O)c2ccc(NC(=O)Nc3ccc(S(=O)(=O)Nc4nccc(C)n4)cc3)cc2)n1
- Potency [1]: inactive
- Potency [2]: inactive

SMILES: N#CC[C@H](C1CCCC1)n1cc(-c2ncnc3[nH]ccc23)cn1
- Potency [1]: inactive
- Potency [2]: 16.3 µM (active) and 9.34 µM (active)
- Potency [3]: 18.3 µM (active) and 9.34 µM (active)

SMILES: CN1CCN(CCCN2c3ccccc3Sc3ccc(C(F)(F)F)cc32)CC1
- Potency [1]: inactive
- Potency (Papain (Carica papaya)): inactive
- Potency [2]: 18.8 µM (active) and 16.6 µM (active)
- outcome [4]: inactive
- outcome [5]: inactive
- Potency [6]: 24.8 µM (active) and 44.1 µM (active)
- outcome [7]: inactive

SMILES: CS(=O)(=O)c1ccc(C(=O)Nc2ccc(Cl)c(-c3ccccn3)c2)c(Cl)c1
- Potency [1]: inactive
- Potency [2]: inactive
- Potency [3]: inactive
